# Bioassay records deposited in PubChem by National Center for Advancing Translational Sciences (NCATS).
# MmCpn inh = Inhibitors of TCP-1 ring complex (TRiC) of Methanococcus maripaludis (MmCpn): qHTS | Potency, µM (highest dose often 76.9 µM), without a hit: top-dose activity, negative = inhibition, actives largely listed as inhibitors | 0.031% of 330,000 active | purified Mm-Cpn ATPase, ADP Transcreener TR-FRET | Chaperonin Mm-Cpn (Methanococcus maripaludis); note: potency is the fitted concentration of half-maximal effect; nearly all actives have a fitted effect of over 80% in size
#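 Measured: ADP formation by purified Mm-CPN. Conditions: 25 nM protein, 10 uM ATP, Tris pH 7.4 with Mg2+, K+ and DTT, 37°C for 30 min. Detection: Transcreener HTRF after 30 min at room temperature.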
# Sfp inh = qHTS Assay for Inhibitors of Bacillus subtilis Sfp phosphopantetheinyl transferase (PPTase); 3.5% of 310,000 active; 4'-phosphopantetheinyl transferase ffp (Bacillus subtilis), Q9F4F7; AID 1490, 2009; Biochemical Sfp PPTase activity, qHTS; Potency, µM, without a hit: largest response in the series, negative = inhibition, most hits filed as inhibitors;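 note: the enzyme is Sfp with the accession as filed and its product quenches rhodamine fluorescence; potency is the fitted concentration of half-maximal effect; 0% = enzyme reaction without inhibitor and -100% = no enzyme wells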
#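 Sfp 15 nM + cpd, 15 min RT; start w/ rhodamine-CoA 5 uM, BHQ-2-YbbR 12.5 uM (final); 50 mM Hepes pH 7.6, 10 mM MgCl2, 0.01% NP-40, 0.01% BSA; read 525/598 nm at 0 and 30 min.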
# CCT chaperon mod = High-Throughput Screening for Modulators of Cytosolic Chaperonin Activity. purified chaperonin ATPase assay, HTRF ADP detection, 30 min. activity change, % (concentration not given with the values), hits read low. 0.3% of 360,000 active; in the data active = activity change below about -30%
#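 ATPase activity: ADP formed was measured by HTRF Transcreener (665/615 nm ratio) after 30 min at 37 deg C with 10 uM ATP. Compounds screened at one 76 uM concentration against 40 or 20 nM TRiC in Tris pH 7.4/KCl/MgCl2/DTT buffer.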
# G9a inh = qHTS Assay for Inhibitors of Histone Lysine Methyltransferase G9a; G9a H3K9 monomethylation, AlphaScreen, 2 h; Potency, µM (titrated, usually from 102 µM), inactives show at the highest dose activity, negative = inhibition, actives largely listed as inhibitors; 8.8% of 350,000 active; AID 504332, 2011; note: potency is the fitted concentration of half-maximal effect; nearly all actives have a fitted effect of over 75% in size
#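 Using a bead-based AlphaScreen, monomethylated H3K9 product from 2 h room-temperature reactions (G9a 20 nM, peptide 500 nM, SAM 20 uM) was detected with 0.5 ug/mL rabbit anti-H3K9me1 antibody.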
# VDR inh = Inhibitors of the vitamin D receptor (VDR): qHTS; Vitamin D3 receptor (Homo sapiens), P11473; VDR-SRC2-3 peptide fluorescence polarization, 2 h; Potency, µM, for the others: max response, negative = inhibition, most hits filed as inhibitors; 0.93% of 400,000 active; AID 504847, 2011; note: potency is the fitted concentration of half-maximal effect
#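 The screen uses fluorescence polarization to detect compounds that interfere with recruitment of the SRC2-3 coactivator peptide to VDR; plates are read after 2 h at room temperature.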
# PLK1 PBD inh = qHTS for Inhibitors of PLK1-PDB (polo-like kinase 1 - polo-box domain): Primary Screen; Plk1 PBD binding of FITC phosphopeptide, fluorescence polarization; Potency, µM, for inactives: max response, negative = inhibition, usual class: inhibitors; 2.8% of 360,000 active; note: potency is the fitted concentration of half-maximal effect; series mostly up to about 57 µM; nearly all actives have a fitted effect of over 65% in size
# Target sequence (P53350 whole entry, looked up, the tested form may be a part): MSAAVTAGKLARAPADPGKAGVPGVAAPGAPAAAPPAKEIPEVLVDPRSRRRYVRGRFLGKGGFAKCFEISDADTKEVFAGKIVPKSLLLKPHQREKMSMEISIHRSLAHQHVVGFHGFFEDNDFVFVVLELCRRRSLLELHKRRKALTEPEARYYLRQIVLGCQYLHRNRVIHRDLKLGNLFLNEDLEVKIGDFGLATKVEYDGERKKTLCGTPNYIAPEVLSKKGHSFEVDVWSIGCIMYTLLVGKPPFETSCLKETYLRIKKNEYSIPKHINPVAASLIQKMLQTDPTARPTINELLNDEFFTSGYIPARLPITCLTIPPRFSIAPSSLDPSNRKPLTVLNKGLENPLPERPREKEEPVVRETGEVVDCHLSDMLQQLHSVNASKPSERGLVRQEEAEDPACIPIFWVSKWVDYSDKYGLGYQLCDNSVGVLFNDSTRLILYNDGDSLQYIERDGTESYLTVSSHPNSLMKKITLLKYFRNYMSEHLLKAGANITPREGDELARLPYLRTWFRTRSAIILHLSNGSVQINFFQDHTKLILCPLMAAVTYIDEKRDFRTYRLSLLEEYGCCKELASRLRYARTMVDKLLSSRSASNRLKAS
# Active calls of the source: *; u = inconclusive; x = not tested or not shown; [ ] = another dose, or the depositor's remark. This is a sample that favours compounds with a hit; in the whole collection about 10% have one here. Unless noted, calls come from the whole dose curve; as a rule, active = well fitted curve in the direction sought with a large enough effect; inconclusive = small, poorly fitted or top-dose-only effect, or another doubt; inactive = no such curve, though single readings can be large; an effect the other way counts as inactive or inconclusive. Unless noted, % is set by controls: 0 for no effect and ±100 for the full control effect.
SMILES,MmCpn inh,Sfp inh,CCT chaperon mod,G9a inh,VDR inh,PLK1 PBD inh
Cc1ccc(OCC(=O)Nc2cc(Cl)ccc2-n2cncn2)c(C)c1,x,x,-1.5,x,x,-8.1%
Cc1occc1-c1nnc(SCC(=O)NCC2CCCO2)n1C (stereo unspecified),-0.7%,1.6%,0.9,-10.2%[59 µM],-18.6%,29.9µM*
COc1ccc(-n2c(=O)c3c4c(sc3n3c(SCCC(C)C)nnc23)COC(C(C)C)C4)cc1 (stereo unspecified),x,x,x,-4.7%[59 µM],-13.5%,x
CCCCN(CC)CCNc1ncnc2onc(-c3ccc(Cl)cc3)c12,x,x,x,2.6%[59 µM],-5.8%,x
O=C(CSc1nc2ncccc2o1)Nc1ccc(Cl)cc1F,x,x,x,11.7%[59 µM],-9.5%,x
COC(=O)C1=C(N)Oc2cc(C)n(CC3CCCO3)c(=O)c2C1c1ccccc1OC (stereo unspecified),-0.2%,28.4%,-2.8,3.5%[12.7 µM],20.7%,-2.1%
Cc1ccc(Nc2nc(-c3sc(NC(=O)c4cccc(Cl)c4)nc3C)cs2)cc1,-5.6%,-2.5%,x,25.1µM*,x,x
CC1=NNC(=O)C1CCC(=O)N/N=C/C(Br)=C/c1ccccc1 (stereo unspecified),3.7%,-12.8%,-2.8,50.1µM*,-13.1%,-0.4%
Nc1c2c(nc3cccc(Cl)c13)N(c1ccccc1)CC2,1.3%,8.8%,0.4,18.2%,-4.7%,-2.9%
Cc1nc(-c2cccc(F)c2)sc1CCNC(=O)C(=O)Nc1ccc2c(c1)OCO2,x,x,x,13.5%[59 µM],21.6%,x
CNC(=O)C1CCCN(c2nnc(C)c3c(C)n(-c4ccccc4)nc23)C1 (stereo unspecified),x,x,x,-7.5%[59 µM],-4.4%,x
COC(=O)Nc1sc2c(c1C(=O)NCc1ccco1)CCCC2,4.9%,79.4µM*,-1.6,-33.6%,7.4%,-12.9%
Oc1c(C(c2ccco2)N2CCOCC2)sc2ncnn12 (stereo unspecified),2.4%,39.8µM*,-2.0,39.8µM*,-5.7%,-20.0%
Cc1nn(CCC(=O)NCc2ccc(N(C)C)cc2)c(=O)c2nn(-c3ccccc3)c(C)c12,0.9%,13.4%,-0.3,44.7µM*,0.8%,-10.1%
COc1cc(/C=C2\SC(=S)N(Nc3ccccc3)C2=O)cc(OC)c1OC,1.7%,1.3%,-2.3,u,-19.8%,-8.1%
COc1ccc(NCc2cccn2-c2nnc(N3CCCCC3)s2)cc1OC,x,x,x,u,1.3%,x
C=CCN(CC=C)CC(=O)Nc1ccc(S(N)(=O)=O)cc1,0.8%,11.8%,-2.0,0.708µM*,-9.5%,4.4%
Cc1ccccc1CN1CCN(C(=O)CC(C)C)CC1,-3.4%,79.4µM*,0.9,-7.7%[0.501 µM],6.1%,3.1%
COc1cc(C)c(CN2CCSCC2)cc1C,0.7%,-8.8%,-0.6,-31.2%[0.501 µM],-9.7%,-10.1%
Oc1ccc(/C=N/N2CCN(C3c4ccccc4-c4ccccc43)CC2)c(O)c1,-2.3%,24.3%,-0.8,39.8µM*,0.6%,-4.1%
NC(=O)c1sc2nc(N3CCCCC3)c3c(c2c1N)CCCC3,-18.2%,u,-0.1,35.5µM*,9.8%,-14.9%
O=C(c1cccn1-c1nnc(N2CCCCC2)s1)N1CCN(c2ccccc2)CC1,x,x,x,-24.1%[59 µM],7.5%,x
COc1ccc(-c2cc(C(F)(F)F)n3nc(-c4ccc(Cl)cc4)cc3n2)cc1OC,x,x,x,17.4%[59 µM],-8.1%,x
CCCC(O)c1nc2ccccc2n1CCCOc1ccc(Cl)cc1 (stereo unspecified),x,x,x,-44.2%[59 µM],14.6%,x
COc1ccc(C2CC(c3ccc4ccccc4c3)=NN2C(=O)CN2C(=O)CCC2=O)cc1 (stereo unspecified),1.6%,-18.5%,0.4,-17.0%,9.3%,-9.8%
SMILES,MmCpn inh,Sfp inh,CCT chaperon mod,G9a inh,VDR inh,PLK1 PBD inh
CCOC(=O)c1ccc(NC(=O)CCc2c(C)nc3nc[nH]n3c2=O)cc1,x,x,x,-5.8%[59 µM],-10.9%,x
Cc1c(N/C=C(\Cl)C(=O)C(F)(F)F)c(=O)n(-c2ccccc2)n1C,0.6%,22.4µM*,2.3,25.1µM*,-12.3%,-2.8%
Cc1cc(N=Nc2ccccc2)c(NCC(O)C(O)C(O)CO)cc1C (stereo unspecified),-12.6%,-14.0%,0.4,20µM*,-14.6%,-0.4%
COc1ccc(Nc2nc3c([nH]2)c(=O)[nH]c(=O)n3C)cc1,-2.3%,-0.5%,-1.6,50.1µM*,-4.7%,-2.3%
CCc1nn(-c2ccccc2)c2nc(-c3cccc(OC)c3)c3cc(OC)c(OC)cc3c12,x,x,x,11.4%[59 µM],6.9%,x
CCN(CC)c1ccc(-c2sc(Nc3ccccc3)n[n+]2-c2ccc(F)cc2)cc1,u,56.2µM*,-10.1,44.7µM*,-16.1%,31.7%
CCCCn1c(N)c(N(CCC(C)C)C(=O)C2CC(=O)N(c3ccccc3OCC)C2)c(=O)[nH]c1=O (stereo unspecified),2.8%,14.5%,0.0,21.9%,-1.4%,1.4%
CCN(CC(=O)Nc1ccc(NC(C)=O)cc1)C(=O)c1ccccc1SCc1c(C)noc1C,3.9%,x,-3.1,39.8µM*,-5.4%,-7.3%
O=C1NC(c2ccco2)Nc2sc3c(c21)CCN(Cc1ccccc1)C3 (stereo unspecified),-5.3%,22.1%,-0.2,28.2µM*,-22.9%,-11.6%
CCOC(=O)C1CCCN(CC(=O)N2CCCc3c2c(=O)oc2ccc(OCc4ccccc4)cc32)C1 (stereo unspecified),x,x,x,22.4µM*,-4.8%,x
O=C(CNC(=O)OCc1ccccc1)NCC(=O)Oc1ccc([N+](=O)[O-])cc1,x,x,-0.2,x,-27.1%,11.9µM*
COc1ccccc1-c1sc2cc3c(cc2c1-c1ccc2c(c1)OCO2)OCO3,17.8µM*,x,0.1,7.6%[0.501 µM],-5.0%,-5.9%
N#C/C(=C\c1ccc2c(c1)OCO2)C(N)=S,-10.9%,u,0.6,x,-16.8%,-10.6%
COc1ccc(NC(=O)N(CCC(C)C)C(C)c2cccs2)c(OC)c1 (stereo unspecified),x,x,x,u,10.0%,x
O=C(CCc1cn(Cc2ccccc2F)c2ccccc12)NCc1ccc(Cl)cc1,x,x,x,-8.0%[59 µM],5.5%,x
Cc1cc(N2CCCC2)nc2ccc(NC(=S)NCCCOC(C)C)cc12,-1.7%,-6.4%,-1.2,u,-12.4%,-24.6%
Cc1ccc(C)c(S(=O)(=O)Nc2ccc(O)c3ccccc23)c1,-4.4%,70.8µM*,-4.6,28.2µM*,u,23.8µM*
S=c1[nH]nc(-c2ccco2)n1/N=C/c1cccc(Cl)c1,-3.8%,-3.5%,-0.1,0.708µM*,-7.3%,u
CN(CC(=O)Nc1ccc(N2CCOCC2)cc1)CC(=O)Nc1ccc(Cl)cc1[N+](=O)[O-],-1.0%,-13.2%,1.6,56.2µM*,-16.8%,-14.2%
Cc1ccsc1/C=N/Nc1ncnc2nc[nH]c12,-4.8%,50.1µM*,-0.7,18.1%,-2.2%,-5.0%
CN=c1scc(-c2ccc(F)cc2)n1/N=C/c1ccc(O)c(O)c1,-1.9%,56.2µM*,0.2,4.47µM*,-4.1%,-7.0%
NS(=O)(=O)c1ccc(NC(=S)N2CCN(c3cccc(Cl)c3)CC2)cc1,-1.3%,12.6µM*,-1.3,8.91µM*,-25.7%,16.8µM*
CC(C)C[C@H](NC(=O)CNC(=O)[C@H](C)NC(=O)[C@H](CC(C)C)NC(=O)[C@H](CCCNC(=N)N)NC(=O)[C@H](Cc1cnc[nH]1)NC(=O)[C@@H](NC(=O)[C@@H](NC(=O)[C@@H]1CSSC[C@H](NC(=O)[C@@H](N)CO)C(=O)N[C@@H](CC(N)=O)C(=O)N[C@@H]([C@@H](C)O)C(=O)N[C@@H](C)C(=O)N[C@@H]([C@@H](C)O)C(=O)N1)C(C)C)[C@@H](C)O)C(=O)N[C@@H](CC(C)C)C(=O)N[C@@H](CO)C(=O)N[C@@H](CCCNC(=N)N)C(=O)N[C@@H](CO)C(=O)NCC(=O)NCC(=O)N[C@H](C(=O)N[C@H](C(=O)N[C@@H](CCCCN)C(=O)N[C@@H](CC(=O)O)C(=O)N[C@@H](CC(N)=O)C(=O)N[C@@H](Cc1ccccc1)C(=O)N[C@H](C(=O)N1CCC[C@H]1C(=O)N[C@H](C(=O)N[C@@H](CC(N)=O)C(=O)N[C@H](C(=O)NCC(=O)N[C@@H](CO)C(=O)N[C@@H](CCCCN)C(=O)N[C@@H](C)C(=O)N[C@@H](Cc1ccccc1)C(N)=O)C(C)C)[C@@H](C)O)C(C)C)C(C)C)C(C)C,x,3.4%,x,x,15.2%,x
